Reference: PubChem BioAssay (NCATS)
Values without a mark were called inactive. Results filed as inconclusive are left out. A call without a number means that no potency is given here. Active and inactive are the calls of the source. Calls come from the whole dose curve; as a rule, active = well fitted curve in the direction sought with a large enough effect; inconclusive = small, poorly fitted or top-dose-only effect, or another doubt; inactive = no such curve, though single readings can be large; an effect the other way counts as inactive or inconclusive.

Key:
[1] = target: Glutathione peroxidase 1 (Homo sapiens) (UniProt P07203); assay: Primary qHTS Assay for Inhibitors of Recombinant Selenoprotein Glutathione Peroxidase 1 (GPX1) (AID 1845191); note: nearly all actives have a fitted effect of over 65% in size
Chain of Glutathione peroxidase 1 (Homo sapiens) (P07203 whole entry, looked up): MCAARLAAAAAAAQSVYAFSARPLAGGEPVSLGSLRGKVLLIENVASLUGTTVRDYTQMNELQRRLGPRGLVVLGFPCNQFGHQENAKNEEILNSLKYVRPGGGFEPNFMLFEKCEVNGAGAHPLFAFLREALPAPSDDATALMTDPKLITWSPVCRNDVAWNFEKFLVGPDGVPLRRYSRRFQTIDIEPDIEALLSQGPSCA
In short: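 NADPH consumption tracked by fluorescence at 340/450 nm between t=0 and t=15 min, room temperature. Final mix: 10 nM GPX1, 100 nM glutathione reductase, 1 mM GSH, 0.5 mM NADPH, 0.5 mM cumene hydroperoxide, 0.01% BSA; 30 min compound–enzyme preincubation.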

[2] = target: Phospholipid hydroperoxide glutathione peroxidase GPX4 (Homo sapiens) (UniProt P36969); assay: Primary qHTS Assay for Inhibitors of Recombinant Selenoprotein Glutathione Peroxidase 4 (GPX4) (AID 1845192); note: nearly all actives have a fitted effect of over 65% in size; for activity change, negative = inhibition: series mostly up to about 50 µM
Chain of Phospholipid hydroperoxide glutathione peroxidase GPX4 (Homo sapiens) (P36969 whole entry, looked up): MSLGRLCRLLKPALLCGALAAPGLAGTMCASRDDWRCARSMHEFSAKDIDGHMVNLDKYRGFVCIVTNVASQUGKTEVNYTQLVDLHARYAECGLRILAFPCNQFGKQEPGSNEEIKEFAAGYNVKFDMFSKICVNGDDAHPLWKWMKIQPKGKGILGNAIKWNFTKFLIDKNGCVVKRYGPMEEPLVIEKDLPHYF
In short: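 NADPH consumption followed by fluorescence at 340/450 nm, t=0 and after 15 min at room temperature. Reaction started with cumene hydroperoxide (0.5 mM final) after 30 min compound–GPX4 preincubation; final 200 nM GPX4, 100 nM GR, 1 mM GSH, 0.5 mM NADPH.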

[3] = target: Luciferin 4-monooxygenase (Photinus pyralis) (UniProt P08659); assay: Primary firefly luciferase (FLuc) qHTS assay for identification of artifact compounds. (AID 1845220); note: nearly all actives have a fitted effect of over 60% in size; note: potency is the fitted concentration of half-maximal effect; for activity change, negative = inhibition: series mostly up to about 54 µM
In short: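 FLuc 10 nM; luciferin 10 uM; ATP 10 uM; Tris-acetate pH 7.6, Mg-acetate 10 mM; 15 min RT preincubation; 5 min reaction; luminescence.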

[4] = Primary fluorescence-based thiol-reactive (MSTI) qHTS assay for identification of artifact compounds. (AID 1845221); note: nearly all actives have a fitted effect of over 65% in size; note: potency is the fitted concentration of half-maximal effect;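 for activity change, negative = thiol reactive: series mostly up to about 54 µM; thiol-reactive compounds lower the probe fluorescence signal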
In short: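 Compounds were incubated 1 h at room temperature in the dark with the MSTI probe (4 uM) in PBS pH 7.4, 2% DMSO. Signals were normalized between Acetyl-MSTI and MSTI.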

[5] = test system: Nanoluciferase (engineered Oplophorus gracilirostris luciferase); assay: Primary Nanoluciferase (NLuc) qHTS assay for identification of artifact compounds. (AID 1845222);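 note: NLuc secreted into diluted conditioned medium of S16 cells; series mostly up to about 54 µM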
In short: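 NLuc from S16 cell medium (1:55) plus test compounds, 15 min, room temperature. Luminescence after Nano-Glo (1:100) addition, 5 min.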

[6] = Primary redox qHTS assay for identification of artifact compounds. (AID 1845223)
In short: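 Redox-cycling detection via DTT (250 uM final) oxidation coupled to Amplex Red (25 uM)/HRP (250 mU/mL) in HBSS. 15 min preincubation plus 30 min after DTT, room temperature. Ex/Em 525/598 nm; 4-parameter Hill fit against DMSO and 10 uM DA3003.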

Row | Structure (SMILES) | Potency [1] | Potency [2] | Potency [3] | Potency [4] | Potency [5] | Potency [6] | outcome [1] | outcome [2] | activity change, negative = inhibition [3] | activity change, negative = thiol reactive [4] | activity, negative = inhibition [5] | redox activity (% of DA3003) [6]
1 | COC(=O)C1=CO[C@@H](O[C@@H]2O[C@H](CO)[C@@H](O)[C@H](O)[C@H]2O)[C@@H]2C(COC(C)=O)=C[C@H](O)[C@H]12 | inactive | inactive | inactive | inactive | inactive | inactive | – | – | – | – | – | –
2 | O=[N+]([O-])c1cccc2[nH]c(CNc3nc(N4CCOCC4)nc4c3ncn4-c3ccsc3)nc12 | inactive | inactive | inactive | 10.6 µM (active) | inactive | inactive | – | – | – | – | – | –
3 | CCOCc1cc(OC)c(-c2ccc(C[C@H](NC(=O)c3c(F)cccc3F)C(=O)O)cc2)c(OC)c1 | inactive | inactive | inactive | inactive | inactive | inactive | – | – | – | – | – | –
4 | O=C1CC2(CCCC2)[C@H](O)C(=O)N1CCCCN1CCN(c2ncccn2)CC1 | inactive | inactive | inactive | inactive | inactive | inactive | – | – | – | – | – | –
5 | CC1(C)CC(=O)C2=C(C1)NC(=S)NC2c1cccc(O)c1 (stereo not drawn) | inactive | inactive | inactive | inactive | inactive | inactive | – | – | – | – | – | –
6 | O=C(/C=C/c1ccc(O)cc1)N[C@@H](Cc1ccc(O)cc1)C(=O)O | inactive | inactive | inactive | 7.36 µM (active) | inactive | inactive | – | – | – | – | – | –
7 | Cc1ccc(C(=O)Nc2noc3ccccc23)cc1 | inactive | inactive | 84.9 nM (active) | inactive | inactive | inactive | – | – | – | – | – | –
8 | O=C(O)c1cc2cccc([N+](=O)[O-])c2[nH]1 | inactive | inactive | inactive | 21.2 µM (active) | inactive | inactive | – | – | – | – | – | –
9 | Cc1ccc(S(=O)(=O)n2ccc(-c3c(-c4ccc(Cl)cc4)noc3C)n2)cc1 | inactive | inactive | inactive | inactive | inactive | inactive | – | – | – | – | – | –
10 | FC(F)(F)c1cc(-c2ncn(/C=C\c3nnco3)n2)cc(C(F)(F)F)c1 | inactive | inactive | inactive | inactive | inactive | inactive | – | – | – | – | – | –
11 | O=C(c1cn(Cc2cncn2Cc2ccc(Br)cc2)cc1-c1cccc2ccccc12)N1CCOCC1 | inactive | inactive | inactive | inactive | inactive | inactive | – | – | – | – | – | –
12 | C=C(C)C1CC[C@]2(C(=O)O)CC[C@]3(C(=O)O)[C@H](CCC4[C@@]5(C)CC[C@H](O)C(C)(C)C5CC[C@]43C)C12 (stereo partly drawn) | inactive | inactive | inactive | inactive | inactive | inactive | – | – | – | – | – | –
13 | O=C(CCc1nnc2n(Cc3ccc(Cl)cc3)c(=O)c3ccccc3n12)NCCC1=CCCCC1 | inactive | inactive | inactive | inactive | inactive | inactive | – | – | – | – | – | –
14 | CC1(C)CCC(C)(C)c2cc(C3(c4ccc(C(=O)O)cc4)OCCO3)ccc21 | inactive | inactive | inactive | inactive | inactive | inactive | – | – | – | – | – | –
15 | COc1ccc(CCC(=O)c2c(O)cc(O)cc2O[C@@H]2O[C@H](CO)[C@@H](O)[C@H](O)[C@H]2O)cc1 | inactive | inactive | inactive | 10.3 µM (active) | inactive | inactive | – | – | – | – | – | –
16 | C=C1CC2C(C)(CCC(=O)O)C(C(C)(C)O)CCC2(C)C2C(=O)OC(C)(C(=O)OC)C(=O)C12C (stereo not drawn) | inactive | inactive | inactive | inactive | inactive | inactive | – | – | – | – | – | –
17 | C/C1=C\[C@H]2OC(=O)[C@@H](C)[C@@H]2CC/C(C(=O)O)=C/CC1 | inactive | inactive | inactive | 11.9 µM (active) | inactive | inactive | – | – | – | – | – | –
18 | C[C@@H]1O[C@@H](O[C@H]2[C@H](O[C@H]3[C@H](O)[C@@H](C(=O)O)O[C@@H](O[C@H]4CC[C@@]5(C)C(CC[C@]6(C)C5CC[C@]57OC[C@@]8(CCC(C)(C)CC85)[C@H](O)C[C@]76C)C4(C)C)[C@@H]3O[C@@H]3O[C@H](CO)[C@@H](O[C@@H]4OC[C@@H](O)[C@H](O)[C@H]4O)[C@H](O)[C@H]3O)O[C@H](CO)[C@H](O)[C@@H]2O)[C@H](O)[C@H](O)[C@H]1O (stereo partly drawn) | – | – | – | – | – | – | inactive [at 9.52 µM] | inactive [at 9.73 µM] | 0.267% [at 11.6 µM] | 330% [at 11.5 µM] | 0% [at 11.6 µM] | 15% [at 11.5 µM]
19 | CC1(C)CC2C(O)c3cocc3CC(C)(O)C2C1 (stereo not drawn) | inactive | inactive | inactive | inactive | inactive | inactive | – | – | – | – | – | –
20 | COc1ccc(-c2cnc(-c3cccc4c3-c3ccccc3C4=O)o2)cc1 | inactive | inactive | inactive | inactive | inactive | inactive | – | – | – | – | – | –
21 | CS(=O)(=O)N(CC(=O)NCC1CC1)c1cc(C(F)(F)F)ccc1Cl | inactive | inactive | inactive | inactive | inactive | inactive | – | – | – | – | – | –
22 | CC(=O)O[C@@H]1c2c(C)coc2C(=O)[C@@]23O[C@@H]2CC[C@H](C)[C@@]13C | inactive | inactive | inactive | inactive | inactive | inactive | – | – | – | – | – | –
23 | CC(C)(C)NCCCNC(=O)c1cccc(Br)c1 | inactive | inactive | inactive | inactive | inactive | inactive | – | – | – | – | – | –
